# A selection: hits, their analogues and other compounds. The true share with any hit is near 12%.
# WT yeast gro inh – growth inhibition of WT strain, primary screen, mitochondrial fusion inhibitor project, WT and mutant strains, chemical genetic | inhibition, % at 10 µM | mitochondrial fusion phenotypic screen | 190,000 tested, 2.1% active | AID 1362, 2008; in the data active = inhibition above about 58%; tested in S. cerevisiae
# Lmaj promast – Leishmania major promastigote growth inhibition, primary screen. Leishmania major promastigotes, resazurin fluorescence viability. inhibition, % at 10 µM. 200,000 tested, 9% active. AID 1063, 2008; in the data active = inhibition above about 50%;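 also: promastigotes grown with compound for 44 hours at 28 °C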
# INS promoter inh – inhibitors of insulin promoter-driven GFP, primary screen, imaging, TRM-6 cells (human fetal islet line), eGFP reporter, cell count | reporter expression induced with tamoxifen | inhibition, % at 2 µM | 130,000 tested, 0.9% active;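 active = inhibition above the mean plus 3 SD, with well images judged a real hit on visual review, cut at about 60% in these data, passing the limit was not always enough; inconclusive = inhibition over the cutoff but images rejected on review; inactive = inhibition not above the cutoff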
# KCC2 mod – KCC2 cotransporter modulators, thallium flux, primary screen, cell-based, HEK293 KCC2, FluoZin-2 fluorescence, MLSMR. Solute carrier family 12 member 5 (Homo sapiens), Q9H2X9. KCC2 cells, thallium flux FluoZin-2 fluorescence. B-score of Tl+ flux slope (higher = more flux/activation; lower = inhibition) at 10 µM. 190,000 tested, 2.2% active. AID 1456, 2008;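 active = thallium flux slope and its plate-corrected score both differing from the plate sample mean at a set confidence after two filtering rounds, in either direction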;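 also: slope of fluorescence scaled to starting intensity during 10 to 20 s after thallium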
# ROMK primary – ROMK potassium channel modulators, primary screen, cell-based, thallium flux, MLSMR library; AID 1918, 2009; ATP-sensitive inward rectifier potassium channel 1 (Homo sapiens), P48048; B-score at 10 µM; Tet-inducible ROMK, thallium flux fluorescence; actives lie on both sides; 130,000 tested, 2% active;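 active = signal ratio slope over the read window, or its plate-corrected B-score, at least 3 SD from the plate mean, either direction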;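 also: B-score of the F/F0 ratio slope over 7 to 12 s after thallium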
# Insulin prom up – insulin promoter activators in MIN6 cells, imaging, high-content screening, mouse beta cells; 190,000 tested, 0.3% active; MIN6 insulin promoter-GFP reporter; hits give high values; z-score at 5 µM;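 active = z-score above 3 at 5 µM with at least 500 cells counted in the well; inconclusive = wells under 500 cells, flagged as cytotoxic or low count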
# ROMK retest – ROMK channel modulator hit retest, confirmation, cell-based, thallium flux, duplicate, resupplied hits; shares compounds with ROMK primary; fluorescence ratio; hits give low values; normalized thallium flux (F/F0 slope) at 10 µM; 3,000 tested, 54% active;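 active = Flux at 10 µM at least 3 SD below or above vehicle control mean in one or both replicates; inconclusive = no clear call, values can overlap the other calls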
# Numbers without * were called inactive; ? = inconclusive; · = no result shown.
SMILES,WT yeast gro inh,Lmaj promast,INS promoter inh,KCC2 mod,ROMK primary,Insulin prom up,ROMK retest
COc1ccc(CC(=O)Nc2nnc(C(C)C)s2)cc1,-4.7,-9.3,·,-0.9,0.126,-0.43,·
COc1cc2c(cc1OC)CN(CC(=O)Nc1ccc3c(c1)OC(F)(F)O3)CC2,5.3,-4.1,18.6,-0.572,2.48*,-0.23,0.0784
O=C(C[n+]1cc(-c2ccc(Br)cc2)n2c1CCCCC2)c1ccccc1,-8.2,33.7,·,0.0517,-2.98*,-0.74,0.0678*
Cc1ccc(-c2nnc(CSc3nnc(COc4ccccc4)n3-c3ccc(C)cc3)o2)cc1,-6.4,14.9,-28.6,·,-0.706,-0.71,·
S=C(Nc1ccccc1)Nc1ccc(Br)cc1,·,·,·,0.546,·,0.27,·
O=C(NCc1ccc2c(c1)OCO2)c1ccc2c(c1)N(Cc1c(F)cccc1Cl)C(=O)CS2,41.6,28.6,-44.8,-0.462,-0.937,-0.63,·
O=C(CCl)NCCCCCCCCCNC(=O)CCl,-19.0,23.0,16.7,0.762,0.304,0.22,·
O=S(=O)(NCCCN1CCOCC1)c1ccc2c(c1)OCCO2,-4.7,7.0,·,-0.438,0.845,0.26,·
CCOc1ccccc1NC(=O)COC(=O)c1cccc(-c2ccc(OC(C)=O)cc2)c1,10.3,14.1,·,0.625,0.249,-0.21,·
COc1ccc(N(C(=O)c2ccco2)C(C(=O)NC2CCCC2)c2ccc(N(C)C)cc2)cc1OC (stereo not given),-12.2,-5.4,-5.0,0.399,·,·,·
CC(=O)c1ccc(N2CCN(C(=O)COc3ccc(F)cc3)CC2)c(F)c1,-10.0,-6.4,-11.5,-0.936,-2.79*,-1.7,0.0612*
COc1ccccc1N1CCN(c2ccc(-c3ccccc3)nn2)CC1,50.8,64.2*,-80.8,-1.38,2.47*,0.54,0.0786
COc1ccc(N2C(=O)NC(NC(=O)c3cccnc3)(C(F)(F)F)C2=O)cc1 (stereo not given),-2.5,-5.6,·,-0.444,·,-0.95,·
Cc1nn(C)c(C)c1NC(=O)c1cnn2c(C(F)F)cc(-c3ccccc3)nc12,8.7,0.0,4.8,-1.21,0.318,-0.08,·
COc1ccc(CCN2C(=O)CC(NNC(=O)c3cccc(O)c3)C2=O)cc1 (stereo not given),-21.7,43.5,16.2,0.411,1.06,0.42,·
CC1CCCCN1C(=O)Cn1cc(/C=C2/C(=O)Nc3ccccc32)c2ccccc21 (stereo not given),95.6*,19.0,38.5,-0.672,·,0.17,0.0783
CC(C)OCCCNC(=O)c1ccc(NS(C)(=O)=O)cc1,8.4,4.1,-8.7,-0.207,·,-0.46,0.0761
O=C(NCC1COc2ccccc2O1)C1C2C=CC3(CN(Cc4ccccc4Cl)C(=O)C13)O2 (stereo not given),7.6,-1.1,·,0.586,·,0.36,·
CSc1cccc(NC(=S)N(CCCN2CCCC(C)C2)Cc2cccs2)c1 (stereo not given),15.1,98.7*,-40.0,0.358,-4.39*,-1.17,0.0578*
Cc1ccc(N=Nc2[nH]c3ccccc3c2O)cc1,4.5,-10.5,-46.1,-1.18,-4.82*,·,0.0562*
CC(C)C(=O)NC(c1ccco1)c1c(O)ccc2ccccc12 (stereo not given),-3.6,29.0,17.2,-1.39,·,0.15,·
COc1cc(C)c(Cl)cc1S(=O)(=O)NC1CC(C)(C)NC(C)(C)C1,-1.0,-4.6,·,0.495,-6.41*,-0.11,0.052*
COC(=O)C1C(=O)C2=C(CC1C)NC(C)=C(C(=O)OCCOc1ccccc1)C2c1ccc(C)o1 (stereo not given),0.2,39.9,-7.9,-1.23,-3.95*,-0.95,0.0658*
O=c1[nH]ncn1-c1cccc(C(F)(F)F)c1,-18.6,-3.5,14.3,·,·,·,·
Cc1ccccc1OCC(=O)NNC(=O)C1CCCCC1C(=O)O (stereo not given),-5.0,-4.5,35.7,0.422,0.0998,0.3,·
COc1ccccc1OCC(=O)Nc1cccc(-c2nnc(-c3ccco3)o2)c1,18.8,3.4,-29.4,-1.96,·,0.19,0.063*
O=C1NC(c2ccc3c(c2)OCO3)Nc2ccccc21 (stereo not given),-5.9,0.8,7.1,·,2.23*,0.05,0.0853
COc1ccc(-n2c(O)c(/C=N/NS(=O)(=O)c3ccc(C)c([N+](=O)[O-])c3)c3ccccc3c2=O)cc1OC,-5.8,-4.5,-70.6,-1.22,-3.28*,1.63,?
